Data reported in PubChem BioAssay AID1159580 (chemical genetic matrix, 2015).
In all, about 5,500 compounds went through this assay and about 2,000 (36%) were called active. About 18% were inconclusive and are not listed. Rule as the data show it: active = normalized growth mostly below about 0.91 (no sharp cut-off); inconclusive = no clear call, values can overlap the other calls; inactive = mostly above about 0.92. Some of the results follow.

Experiment: chemical genetic growth profiling, strain panel (AID 1159580);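 also: tested at 20 µM; growth read once vehicle control cultures reached saturation at 30 °C; 1 = growth at the plate median or of vehicle wells; lower values mean less growth of the strain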
Conditions: growth OD

Measured: normalized growth

Nc1ccc(S(=O)(=O)Nc2ccc(Cl)nn2)cc1
inactive: S. cerevisiae deletion strains, locus YJR043C, strain POL32, active compounds read low 0.991 | S. cerevisiae deletion strains, locus YJR066W, strain TOR1, active compounds read low 0.926 | S. cerevisiae deletion strains, locus YKL009W, strain mrt4, active compounds read low 1.03 | S. cerevisiae deletion strains, locus YKL068W, active compounds read low 0.998 | S. cerevisiae deletion strains, locus YKL085W, strain MDH1 (second series), active compounds read low 0.992 | S. cerevisiae deletion strains, locus YKL085W, strain MDH1, active compounds read low 0.992 | S. cerevisiae deletion strains, locus YKL160W, strain elf1, active compounds read low 0.966 | S. cerevisiae deletion strains, locus YKL190W, strain CNB1, active compounds read low 1.01 | S. cerevisiae deletion strains, locus YKR001C, strain vps1, active compounds read low 0.995 | S. cerevisiae deletion strains, locus YKR026C, strain gcn3, active compounds read low 0.982 | S. cerevisiae deletion strains, locus YKR091W, strain srl3, active compounds read low 0.996 | S. cerevisiae deletion strains, locus YLL001W, strain dnm1, active compounds read low 0.981 | S. cerevisiae deletion strains, locus YLL026W, active compounds read low 0.998 | S. cerevisiae deletion strains, locus YLL041C, strain sdh2, active compounds read low 0.989 | S. cerevisiae deletion strains, locus YLR027C, strain aat2, active compounds read low 0.995 | S. cerevisiae deletion strains, locus YLR039C, strain RIC1, active compounds read low 1.06 | S. cerevisiae deletion strains, locus YLR058C, strain SHM2, active compounds read low 1.01 | S. cerevisiae deletion strains, locus YLR102C, strain apc9, active compounds read low 1 | S. cerevisiae deletion strains, locus YLR113W, strain HOG1, active compounds read low 0.984 | S. cerevisiae deletion strains, locus YLR221C, strain rsa3, active compounds read low 0.991 | S. cerevisiae deletion strains, locus YLR258W, strain gsy2, active compounds read low 0.991 | S. cerevisiae deletion strains, locus YLR262C, strain YPT6 (second series), active compounds read low 0.986 | S. cerevisiae deletion strains, locus YLR262C, strain YPT6, active compounds read low 1.06 | S. cerevisiae deletion strains, locus YLR268W, strain sec22, active compounds read low 1 | S. cerevisiae deletion strains, locus YLR320W, strain mms22, active compounds read low 0.969 | S. cerevisiae deletion strains, locus YLR330W, strain CHS5, active compounds read low 1.01 | S. cerevisiae deletion strains, locus YLR342W, strain FKS1 (second series), active compounds read low 1.05 | S. cerevisiae deletion strains, locus YLR342W, strain FKS1, active compounds read low 0.98 | S. cerevisiae deletion strains, locus YLR357W, strain rsc2, active compounds read low 0.978 | S. cerevisiae deletion strains, locus YLR370C, strain arc18, active compounds read low 0.984 | S. cerevisiae deletion strains, locus YLR371W, strain rom2, active compounds read low 1 | S. cerevisiae deletion strains, locus YLR384C, strain iki3, active compounds read low 0.993 | S. cerevisiae deletion strains, locus YLR418C, strain cdc73, active compounds read low 1.03 | S. cerevisiae deletion strains, locus YML016C, strain PPZ1, active compounds read low 1 | S. cerevisiae deletion strains, locus YML032C, strain rad52, active compounds read low 1.01 | S. cerevisiae deletion strains, locus YML120C, strain ndi1, active compounds read low 0.983 | S. cerevisiae deletion strains, locus YML124C, strain tub3, active compounds read low 1.01 | S. cerevisiae deletion strains, locus YMR058W, strain fet3, active compounds read low 0.987 | S. cerevisiae deletion strains, locus YMR078C, strain ctf18, active compounds read low 1.01 | S. cerevisiae deletion strains, locus YMR125W, strain sto1, active compounds read low 0.984 | S. cerevisiae deletion strains, locus YMR129W, active compounds read low 0.986 | S. cerevisiae deletion strains, locus YMR205C, strain PFK2, active compounds read low 0.97 | S. cerevisiae deletion strains, locus YMR223W, strain ubp8, active compounds read low 1.04 | S. cerevisiae deletion strains, locus YMR231W, strain pep5, active compounds read low 0.987 | S. cerevisiae deletion strains, locus YMR263W, strain SAP30, active compounds read low 0.995 | S. cerevisiae deletion strains, locus YMR307W, strain GAS1, active compounds read low 1.04 | S. cerevisiae deletion strains, locus YNL067W, strain RPL9B, active compounds read low 0.983 | S. cerevisiae deletion strains, locus YNL071W, strain lat1, active compounds read low 0.995 | S. cerevisiae deletion strains, locus YNL183C, strain NPR1, active compounds read low 0.927 | S. cerevisiae deletion strains, locus YNL209W, strain ssb2, active compounds read low 0.999 | S. cerevisiae deletion strains, locus YNL233W, strain BNI4, active compounds read low 0.989 | S. cerevisiae deletion strains, locus YNL248C, strain rpa49, active compounds read low 0.994 | S. cerevisiae deletion strains, locus YNL250W, strain rad50, active compounds read low 1.03 | S. cerevisiae deletion strains, locus YNL271C, strain bni1, active compounds read low 1 | S. cerevisiae deletion strains, locus YNL298W, strain CLA4, active compounds read low 1 | S. cerevisiae deletion strains, locus YNL307C, strain MCK1, active compounds read low 1.01 | S. cerevisiae deletion strains, locus YNL322C, strain KRE1 (second series), active compounds read low 0.976 | S. cerevisiae deletion strains, locus YNR049C, strain mso1, active compounds read low 0.995 | S. cerevisiae deletion strains, locus YNR052C, strain pop2, active compounds read low 1.01 | S. cerevisiae deletion strains, locus YOL006C, strain TOP1, active compounds read low 0.951 | S. cerevisiae deletion strains, locus YOL012C, strain htz1 1.39 | S. cerevisiae deletion strains, locus YOL147C, strain pex11, active compounds read low 1 | S. cerevisiae deletion strains, locus YOR001W, strain rrp6, active compounds read low 0.995 | S. cerevisiae deletion strains, locus YOR061W, strain CKA2, active compounds read low 1 | S. cerevisiae deletion strains, locus YOR069W, strain VPS5, active compounds read low 1.01 | S. cerevisiae deletion strains, locus YOR070C, strain gyp1, active compounds read low 0.991 | S. cerevisiae deletion strains, locus YOR080W, strain dia2, active compounds read low 0.979 | S. cerevisiae deletion strains, locus YOR083W, strain WHI5, active compounds read low 0.96 | S. cerevisiae deletion strains, locus YOR106W, strain vam3, active compounds read low 0.959 | S. cerevisiae deletion strains, locus YOR136W, strain idh2, active compounds read low 0.995 | S. cerevisiae deletion strains, locus YOR144C, strain elg1, active compounds read low 0.995 | S. cerevisiae deletion strains, locus YOR184W, strain ser1, active compounds read low 1.02 | S. cerevisiae deletion strains, locus YOR231W, strain MKK1, active compounds read low 0.991 | S. cerevisiae deletion strains, locus YOR265W, strain rbl2, active compounds read low 0.999 | S. cerevisiae deletion strains, locus YOR270C, strain vph1, active compounds read low 0.994 | S. cerevisiae deletion strains, locus YOR290C, strain snf2, active compounds read low 0.985 | S. cerevisiae deletion strains, locus YOR316C, strain cot1, active compounds read low 0.997 | S. cerevisiae deletion strains, locus YPL051W, strain arl3, active compounds read low 0.98 | S. cerevisiae deletion strains, locus YPL078C, strain atp4, active compounds read low 0.982 | S. cerevisiae deletion strains, locus YPL106C, strain sse1, active compounds read low 0.969 | S. cerevisiae deletion strains, locus YPL240C, strain hsp82, active compounds read low 0.978 | S. cerevisiae deletion strains, locus YPL256C, strain CLN2, active compounds read low 0.962 | S. cerevisiae deletion strains, locus YPR119W, strain clb2, active compounds read low 0.999 | S. cerevisiae deletion strains, locus YPR141C, strain kar3, active compounds read low 0.995 | S. cerevisiae deletion strains, locus YPR163C, strain tif3, active compounds read low 1.01 | S. cerevisiae deletion strains, locus YPR167C, strain met16, active compounds read low 1 | S. cerevisiae deletion strains, strain wtn01, active compounds read low 1.02 | S. cerevisiae strains, strain wild type, active compounds read low 1.01
